Compound activity from PubChem.
Pol kappa inh – inhibitors of human DNA polymerase kappa; AID 588579; 0.53% of 400,000 active; Q9UBT6; purified Pol kappa, fluorescent DNA synthesis assay, 10 min; Potency, µM (doses to about 107 µM), for the others: at the top dose activity, negative = inhibition, actives largely listed as inhibitors; further: on the % scale 0 is the no-effect control and ±100 the full control effect
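10 nM Pol kappa preincubated 15 min at room temperature with compounds, then reaction started with substrate at 50 nM final. Fluorescence read kinetically at 0 and 10 min; buffer-only wells served as negative control.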
FEN1 inh – inhibitors of human flap endonuclease 1 | Potency, µM (series often up to 114 µM), without a hit: at the top dose activity change, negative = inhibition, hits mostly inhibitors | AID 588795 | P39748 | Recombinant FEN1 flap cleavage, fluorescence, 15 min | 0.35% of 390,000 active; further: on the % scale 0 is the no-effect control and ±100 the full control effect; nearly all actives have a fitted effect of over 65% in size
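Reaction started by adding substrate (50 nM final) to 10 nM enzyme after 15 min room-temperature compound preincubation. Reads at 0 and 15 min, with data normalized and fitted to a four-parameter Hill equation.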
PGK inhibitor – inhibitors of T. brucei phosphoglycerate kinase; PGK/GAPDH coupled, Kinase-Glo luminescence, 60 min; P07378; AID 602233; Potency, µM (highest dose often 57.5 µM), for the others: top-dose activity change, negative = inhibition, actives largely listed as inhibitors; 0.043% of 380,000 active; further: on the % scale 0 is the no-effect control and ±100 the full control effect; nearly all actives have a fitted effect of over 60% in size
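Luminescent ATP detection (Kinase-Glo Plus) follows a 60-minute room-temperature incubation, with wells lacking PGK as controls. Buffer: 100 mM TEA (pH 7.6), 5 mM MgCl2, 0.01% Tween-20. Coupling enzyme GAPDH (100 nM final) supplies unstable 1,3-BPG in-well.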
Pol iota inh – blocks human DNA polymerase iota activity | Q9UNA4 | Pol iota fluorescent replication assay, 10 min | Potency, µM (series often up to 115 µM), for the others: at the highest dose activity, negative = inhibition, most hits filed as inhibitors | 1% of 390,000 active
Target sequence (Q9UNA4 whole entry, looked up): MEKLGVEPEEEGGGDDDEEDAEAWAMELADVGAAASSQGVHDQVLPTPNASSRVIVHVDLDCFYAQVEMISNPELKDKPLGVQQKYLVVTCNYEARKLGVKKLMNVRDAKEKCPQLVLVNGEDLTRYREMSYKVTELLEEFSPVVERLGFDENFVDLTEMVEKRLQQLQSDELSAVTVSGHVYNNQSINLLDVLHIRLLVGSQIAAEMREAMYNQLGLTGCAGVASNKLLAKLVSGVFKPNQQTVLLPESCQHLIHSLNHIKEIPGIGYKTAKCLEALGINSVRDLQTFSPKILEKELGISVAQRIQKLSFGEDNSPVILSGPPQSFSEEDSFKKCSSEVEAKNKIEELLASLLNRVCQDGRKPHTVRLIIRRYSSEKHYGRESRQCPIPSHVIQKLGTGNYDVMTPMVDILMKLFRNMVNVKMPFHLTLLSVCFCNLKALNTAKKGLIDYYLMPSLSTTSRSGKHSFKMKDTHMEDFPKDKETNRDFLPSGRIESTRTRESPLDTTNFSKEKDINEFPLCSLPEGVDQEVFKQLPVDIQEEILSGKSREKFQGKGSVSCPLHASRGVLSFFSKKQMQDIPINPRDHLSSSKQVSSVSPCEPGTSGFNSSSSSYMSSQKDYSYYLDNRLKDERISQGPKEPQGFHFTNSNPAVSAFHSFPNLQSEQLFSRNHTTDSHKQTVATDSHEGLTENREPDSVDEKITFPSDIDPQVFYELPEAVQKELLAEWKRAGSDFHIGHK
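Fluorescent replication assay read twice, at 0 min and 10 min after adding 50 nM (final) substrate. Enzyme (10 nM) and compounds were first incubated 15 min at room temperature; enzyme-free buffer wells were negative controls.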
Pol beta inh – inhibitors of human DNA polymerase beta | Pol beta primer extension/strand displacement, fluorescence kinetic | Potency, µM (top dose mostly 114 µM), for inactives: top-dose activity change, negative = inhibition, usual class: inhibitors | 1.3% of 340,000 active | AID 485314; further: on the % scale 0 is the no-effect control and ±100 the full control effect
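Enzyme-only controls used 10 nM Pol beta; buffer lacking enzyme served as negative control. Compound preincubated 15 min, then 50 nM substrate added; 0 and 10 min reads at room temperature.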
POLH inh – inhibitors of human DNA polymerase eta; recombinant Pol eta, fluorescent DNA replication assay; Potency, µM (top dose mostly 114 µM), for the others: at the top dose activity change, negative = inhibition, most hits filed as inhibitors; 1.2% of 390,000 active; AID 588591; further: on the % scale 0 is the no-effect control and ±100 the full control effect
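Pol eta at 10 nM preincubated with compounds 15 min at room temperature; reaction started with fluorescent substrate (50 nM final) and read kinetically at 0 and 10 min.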
* marks the source's active call; other numbers are inactive results; i = inactive; ? = inconclusive; · = no result shown; [ ] = another dose, or the depositor's remark. Sampled rows, rich in hits. Any-hit rate of the full collection: about 2.4%. The call rests on the fitted dose curve; in most records, active means well fitted curve in the direction sought with a large enough effect; inconclusive means small, poorly fitted or top-dose-only effect, or another doubt; inactive means no such curve, though single readings can be large; an effect the other way counts as inactive or inconclusive. Potency means the concentration at half of the fitted maximal effect.

SMILES	Pol kappa inh	FEN1 inh	PGK inhibitor	Pol iota inh	Pol beta inh	POLH inh
N#Cc1c(N(CCO)CCO)nc(N)c2c(N)nc3c(c12)CC(=O)N3Cc1cccs1	-9%	-24%	-13%	3.5µM*	2%	40µM*
C=Nc1ccc(/C=C/c2ccnc3ccccc23)cc1	-19%	-20%	·	30%	·	·
O=C(COc1ccc2ccccc2c1)Nc1ccc(O)c(-c2nc3ccccc3o2)c1	-3%	-1%	·	2%	·	·
CC[C@H](C)[C@H](NC(=O)[C@H](C)NC(=O)[C@H](CC(=O)O)NC(=O)[C@H](CO)NC(=O)[C@@H](N)Cc1cnc[nH]1)C(=O)N[C@@H](Cc1ccccc1)C(=O)N[C@H](C(=O)N[C@@H](CCC(N)=O)C(=O)N[C@@H](CCC(N)=O)C(=O)N[C@@H](Cc1ccc(O)cc1)C(=O)N[C@@H](CO)C(=O)N[C@@H](CCCCN)C(=O)N[C@@H](CC(C)C)C(=O)N[C@@H](CC(C)C)C(=O)N[C@@H](C)C(=O)N[C@@H](CCCCN)C(=O)N[C@@H](CC(C)C)C(=O)N[C@@H](C)C(=O)N[C@@H](CC(C)C)C(=O)N[C@@H](CCC(N)=O)C(=O)N[C@@H](CCCCN)C(=O)N[C@@H](Cc1ccc(O)cc1)C(=O)N[C@@H](CC(C)C)C(=O)N[C@@H](C)C(=O)N[C@@H](CO)C(=O)N[C@H](C(=O)N[C@@H](CC(C)C)C(=O)NCC(=O)N[C@@H](CO)C(=O)N[C@@H](CCCNC(=N)N)C(=O)N[C@H](C(=O)N[C@@H](CO)C(=O)N1CCC[C@H]1C(=O)N1CCC[C@H]1C(=O)N1CCC[C@H]1C(N)=O)[C@@H](C)O)[C@@H](C)CC)[C@@H](C)O	12%[60.1 µM]	·	·	·	·	·
O=C(O)CN1C(=O)/C(=C\c2ccccc2OCc2ccccc2)SC1=S	·	·	-2%	·	·	79µM*
COc1ccc(-c2noc(C3CCCN(C(=O)c4ccc(F)cc4)C3)n2)cc1 (configuration not stated)	-10%	89µM*	-1%	38%	1%	-5%
COc1ccc(Cl)cc1NC(=O)C1CCN(S(=O)(=O)c2ccc3c(c2)CCCN3C(=O)C2CCC2)CC1	-8%[60.1 µM]	15%	10%	16%	2%	-14%
COc1ccc(CCn2c(C)cc(C(=O)COC(=O)c3ccc(NC(=O)CC#N)cc3)c2C)cc1	?	-18%	-1%	?	13%	79µM*
O=C(CSc1nc2ccccc2[nH]1)NCc1ccco1	-7%	0%	-10%	-10%	5%	-2%
CN(C)c1ccc(CNC(=O)c2cccn2-c2nnc(N3CCCCC3)s2)cc1	14%	-10%	i	-16%	22%	-10%
CCOc1[nH]c(/N=C/c2ccco2)c(C#N)c1C#N	?	-10%	-1%	?	12%	14µM*
CN(C)c1ccc(C=c2c3ccccc3n3c2c2ccccc2[n+]3C)cc1	-19%	32µM*	-13%	?	·	?
C[n+]1c(-c2ccccc2)cc2c(=Cc3ccc([N+](=O)[O-])cc3)c3ccccc3n21	-3%	-19%	0%	50µM*	·	7%
CCOc1ccc(NC(=O)CSc2oc(-c3ccc(C)cc3)nc2S(=O)(=O)c2ccc(C)cc2)cc1	1%	1%	-6%	10%	3.2µM*	79µM*
O=C(N/N=C1\C(=O)c2cccc3cccc1c23)c1ccc(O)cc1	-9%	-18%	i	183%	5.6µM*	?
Cc1cc(NC(=O)CSc2sc3c(O)cc(=O)[nH]c3c2C#N)ccc1Br	?	?	1%	56µM*	?	28µM*
CCOc1nc(C#N)nc(N2CCOCC2)n1	-4%	-14%	·	10%	·	·
CCCSc1nc(C)c2cc(C)cc(C)c2n1	0%	-1%	2%	9%	8%	-2%
CCC(=O)NC1Cc2ccccc2C(c2ccccc2)C1 (configuration not stated)	0%[19.4 µM]	·	·	·	·	·
Cc1ccnc(N=O)c1	7%	50µM*	i	31%	·	-15%
COc1cc(NC(=O)CCCOc2cc(=O)n(C)c3ccccc23)cc(OC)c1OC	-20%	1%	10%	-17%	1%	-10%
COc1ccc(NC(=O)/C(C#N)=C\c2ccc(-c3cccc(C(=O)O)c3C)o2)cc1	?	4%	-14%	?	7.9µM*	22µM*
CCOc1ccc(C2=C(C(=O)CC)Sc3nncn3N2C(=O)CC)cc1	-13%[60.1 µM]	-18%	i	63%	7%	-6%
Cc1ccc(N2CC(C(=O)N3CCN(c4ccccn4)CC3)CC2=O)cc1 (configuration not stated)	?	1%	-13%	?	·	50µM*
O=C(Nc1ccccc1)Nc1ccc(NC(=O)c2ccccc2O)cc1	-10%	-19%	-1%	-27%	32µM*	3%
SMILES	Pol kappa inh	FEN1 inh	PGK inhibitor	Pol iota inh	Pol beta inh	POLH inh
N#Cc1c(N)sc(=S)c2c1CCCCC2	28µM*	?	-3%	?	13µM*	13µM*
CCN(CC)CCOC(=O)c1cccnc1	10%[19.4 µM]	·	·	·	·	·
CS(=O)(=O)N1CCC(C(=O)NCc2ccco2)CC1	-7%	-1%	-16%	50µM*	4%	?
CCN1/C(=C/c2cc[n+](CCCS(=O)(=O)[O-])c3ccccc23)Sc2ccccc21	-12%	?	-2%	?	?	-5%
Cc1ccc(S(=O)(=O)N2CCN(c3nc(-c4cscn4)nc4ccccc34)CC2)cc1	2%	-8%	·	11%	·	·
CC(OC(=O)c1ccc(-n2cnnn2)cc1)C(=O)Nc1ccccc1F (configuration not stated)	-7%	3%	i	11%	·	1%
CNC(=O)c1[nH]nc2c1CCc1ccccc1-2	1%	13%	-2%	128%	1%	-10%
C[C@H](NC(=O)/C(C#N)=C/c1ccc(O)c(O)c1)c1ccccc1	?	·	·	?	5%[57.1 µM]	22µM*
O=C(O)CCCCCNS(=O)(=O)c1ccc2c3c(cccc13)C(=O)N2	?	-1%	-2%	?	16µM*	?
Cc1cccc(C(=O)Nc2nc3c(s2)CCCC3)c1	-5%	5%	-13%	23%	-21%	-14%
CCCCc1cc(=O)oc2cc(C)cc(OC(C)C(=O)NC(Cc3c[nH]c4ccc(O)cc34)C(=O)O)c12 (configuration not stated)	-21%	1%	0%	-20%	-30%	0%
C[C@@H]1NC(=O)c2cc([N+](=O)[O-])cc(I)c2OCC[C@@H](C(N)=O)NC(=O)[C@H](CCCCN)NC1=O	-8%	9%	0%	-13%	-1%	-6%
O=C(O)c1ccccc1N/N=C/c1cc(Br)cc(Br)c1O	-22%	?	-17%	?	?	79µM*
CC(C)CSC1=NSC2=NC(=O)/C(=C\c3ccccc3)C(=N)N12	-2%	5%	i	?	1%	-28%
COc1ccc(-n2cc3c(-c4cccc(Br)c4)nnc(C)c3n2)cc1	-11%	79µM*	0%	?	28%	-17%
O=C(Nc1ccc(F)c(Cl)c1)N1CCC(CN2CCc3ccccc3C2)CC1	-15%	-15%	-1%	1%	0%	-15%
CCn1c(SCC(=O)Nc2cc(OC)ccc2OC)nc2c(c1=O)SCC2	-4%	0%	i	-1%	22µM*	-8%
CC1=C(c2ccccc2)[N+](=O)C2(CCCC2)N1[O-]	-7%	-5%	-3%	8%	19%	4%
CCC1=NN2C(=N)/C(=C/c3cc(C)n(Cc4ccccc4)c3C)C(=O)N=C2S1	-5%	-16%	-1%	141%	?	-17%
O=C(COc1ccc(Cl)cc1)NCC(c1ccco1)S(=O)(=O)c1ccc(Cl)cc1 (configuration not stated)	-8%[60.1 µM]	-21%	-3%	-4%	-2%	0%
